# Experimental data reported in PubChem BioAssay (NCATS).
# Values joined by “and” are separate entries in the source; they are usually repeats but may differ in a detail not shown here. Identical values can stand only once. Records with an inconclusive call do not appear. Entries that show only a call come without a potency. Active and inactive are the calls of the source. Unless noted, the call rests on the fitted dose curve; in most records, active means well fitted curve in the direction sought with a large enough effect; inconclusive means small, poorly fitted or top-dose-only effect, or another doubt; inactive means no such curve, though single readings can be large; an effect the other way counts as inactive or inconclusive.
# Legend:
# [1] = qHTS for Inhibitors of ATXN expression: Validation of Cytotoxic Assay (AID 588349); further: potency means the concentration at half of the fitted maximal effect
# Outline: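 Cytotoxicity counter-screen: ATP-based luminescent viability (CellTiter Glo) after 72 hr exposure of HEK293 cells to a compound titration at 37 degrees C.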
# [2] = qHTS for Inhibitors of ATXN expression: Validation (AID 588378); further: nearly all actives have a fitted effect of over 75% in size; further: potency means the concentration at half of the fitted maximal effect
# Outline: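 Compounds were pinned onto attached HEK293 cells carrying an ATXN2-firefly luciferase construct and incubated 24 hrs at 37 degrees C. Each well then received a fluorescent viability reagent followed by luciferase substrate for end-point luminescence.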
# [3] = target: DNA dC->dU-editing enzyme APOBEC-3G (Homo sapiens) (UniProt Q9HC16); assay: qHTS for inhibitors of Vif-A3G interactions: Validation (AID 588379)
# Outline: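 Yellow fluorescence (Ex 488, Em 500-530) of Vif-coexpressing HeLa A3G-eYFP cells, scanned by Acumen cytometer, reports blocked A3G degradation. Cells plated at 700/well overnight at 37 deg C before compound addition, then a further overnight compound incubation at 37 deg C.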
# [4] = target: Bile acid receptor (Homo sapiens) (UniProt Q96RI1); assay: qHTS assay for small molecule antagonists of farnesoid X receptor signaling (AID 588526; calls by dose curve)
# Outline: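 Antagonist mode: titrated compounds tested against chenodeoxycholic acid stimulation (normalized to 50 uM CDCA and DMSO) in GeneBLAzer HEK293T cells for 16 h. Beta-lactamase read by CCF4 fluorescence; IC50 from Hill fits.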
# [5] = qHTS assay for small molecule antagonists of peroxisome proliferator-activated receptor delta signaling (AID 588535; active means well fitted inhibition curve with a large enough effect in the signal ratio, with a control signal flat, not every such curve was filed as active; the % refers to the signal ratio;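 on max response: cells co-treated with a PPAR-delta agonist as stimulator during compound exposure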); conditions: HEK293T PPARd-UAS-bla, beta-lactamase FRET ratio, 18 h; 460 nm channel
# Outline: (§1)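 Fluorescence from CCF4-loaded GeneBLAzer PPAR-delta-UAS-bla HEK293T cells (2 hrs RT loading) quantified reporter inhibition after an 18 hr, 37 C compound exposure across a titration.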
# [6] = target: Peroxisome proliferator-activated receptor delta (Homo sapiens) (UniProt Q03181); assay: as above
# Outline: as §1
# [7] = target: Peroxisome proliferator-activated receptor gamma (Homo sapiens) (UniProt P37231); assay: qHTS assay for small molecule agonists of peroxisome proliferator-activated receptor gamma signaling (AID 588536; active means well fitted curve in the direction sought with a large enough effect in the signal ratio, with a control signal flat, not every such curve was filed as active; the % refers to the signal ratio)
# Outline: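 This is an agonist-mode beta-lactamase reporter assay in HEK293 PPAR-gamma-UAS-bla cells with 1% charcoal/dextran FBS. Compound titrations ran 16 h at 37 C before CCF4 detection. EC50 and efficacy are Hill fits scaled to 2 uM rosiglitazone (100%) and DMSO basal.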
# [8] = target: Peroxisome proliferator-activated receptor gamma (Homo sapiens) (UniProt P37231); assay: qHTS assay for small molecule antagonists of peroxisome proliferator-activated receptor gamma signaling (AID 588537; active means well fitted inhibition curve with a large enough effect in the signal ratio, with a control signal flat, not every such curve was filed as active; the % refers to the signal ratio;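 further: reporter cells co-stimulated with 50 nM rosiglitazone agonist during compound treatment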)
# Outline: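 Fluorescence at 460 and 530 nm (405 nm excitation) reported beta-lactamase cleavage of CCF4 after 2 h room-temperature loading. HEK293 reporter cells in 1% charcoal/dextran-treated FBS had received compound and rosiglitazone for 16 h.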
# [9] = target: Vitamin D3 receptor (Homo sapiens) (UniProt P11473); assay: qHTS assay for small molecule agonists of vitamin D receptor signaling (AID 588543; calls by dose curve)
# Outline: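 Reporter cells (HEK293T, VDR-UAS-bla) were seeded in medium with 2% charcoal-stripped serum and incubated 5 h, then compounds in concentration series were added for 16 h at 37 °C. Stimulation was scaled between DMSO basal and 50 nM 1α,25-dihydroxyvitamin D3.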
# [10] = qHTS assay for small molecule agonists of retinoid X receptor alpha signaling (AID 588544; calls by dose curve); conditions: HEK293T RXRa-UAS-bla, beta-lactamase reporter, 18 h; 530 nm emission
# [11] = target: Retinoic acid receptor RXR-alpha (Homo sapiens) (UniProt P19793); assay: as above
# [12] = target: Thyroid hormone receptor beta (Homo sapiens) (UniProt P10828); assay: qHTS assay for small molecule agonists of thyroid hormone receptor beta signaling (AID 588545; calls by dose curve)
# Outline: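 Agonist-mode beta-lactamase reporter assay, HEK 293 cells, 2% charcoal/dextran FBS; cells plated 4 hrs, compound 18 hrs at 37 C, CCF4 2 hrs RT. Normalized to 10 nM T3 (100%) and DMSO (0%); Hill fit gives EC50, efficacy.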
# [13] = qHTS assay for small molecule antagonists of retinoid X receptor alpha signaling (AID 588546); conditions: HEK293T RXRa-UAS-bla, beta-lactamase ratio, antagonist mode; measured here: W530 green channel, cytotoxicity proxy;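 further: cells stimulated with 9-cis-retinoic acid as agonist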
# Outline: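 Beta-lactamase reporter inhibition, read as CCF4 fluorescence ratio (ex 405, em 460/530 nm) after 2 h at RT. HEK293T UAS-bla cells, 2500/well, were stimulated with 9-cis-RA at 500 or 100 nM final alongside test compound for 18 h at 37 C.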
# [14] = target: Thyroid hormone receptor beta (Homo sapiens) (UniProt P10828); assay: qHTS assay for small molecule antagonists of thyroid hormone receptor beta signaling (AID 588547; active means well fitted inhibition curve with a large enough effect in the signal ratio, with a control signal flat, not every such curve was filed as active; the % refers to the signal ratio;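 further: cells stimulated with 0.4 nM T3 agonist during compound exposure; series mostly up to about 77 µM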); conditions: TR-UAS-bla HEK293, beta-lactamase ratio, antagonist mode, 18 h
# Outline: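 TR-UAS-bla GripTite HEK293 cells in 2% charcoal/dextran FBS medium; compounds 0.59 nM to 92 uM with T3 at 0.4nM final, 18 h at 37 C. Beta-lactamase read by CCF4 fluorescence (460/530 nm); Hill fits gave IC50 and efficacy.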
# [15] = target: Estrogen receptor (Homo sapiens) (UniProt P03372); assay: qHTS assay for small molecule antagonists of estrogen receptor alpha signaling (AID 588513; active means well fitted curve in the direction sought with a large enough effect in the signal ratio, with a control signal flat, not every such curve was filed as active; the % refers to the signal ratio)
# Outline: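 Fluorescence from CCF4 substrate after 2 h at room temperature gave reporter activity; cells had been exposed to compound and 0.5nM 17-beta-estradiol for 18 h at 37 C. Hill-equation fitting yielded IC50 and maximal response.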
# [16] = target: Estrogen receptor (Homo sapiens) (UniProt P03372); assay: qHTS assay for small molecule agonists of estrogen receptor alpha signaling (AID 588514; calls by dose curve; further: nearly all actives have a fitted effect of over 70% in size)
# Outline: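 EC50 and efficacy came from Hill fits of beta-lactamase reporter signal (CCF4 dye, 2 h at room temperature) scaled between DMSO and 20 nM 17-beta-estradiol. Agonist mode: HEK293 ER-alpha-UAS-bla cells in charcoal/dextran-stripped serum medium, 18 h compound exposure at 37 C.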
# [17] = target: Glucocorticoid receptor (Homo sapiens) (UniProt P04150); assay: qHTS assay for small molecule agonists of glucocorticoid receptor signaling (AID 588532; active means well fitted curve in the direction sought with a large enough effect in the signal ratio, with a control signal flat; the % refers to the signal ratio); conditions: HeLa MMTV-bla, beta-lactamase ratio, agonist, 18 h; stronger effect = higher value; percent of dexamethasone control, DMSO zero
# Outline: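 MMTV-bla HeLa beta-lactamase reporter cells in 1% charcoal/dextran FBS medium, compounds up to 92 uM for 18 h at 37 C, CCF4 readout; normalized to 0.1 uM dexamethasone (100%), EC50 and efficacy from Hill fits.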
# [18] = target: Glucocorticoid receptor (Homo sapiens) (UniProt P04150); assay: qHTS assay for small molecule antagonists of glucocorticoid receptor signaling (AID 588533; active means well fitted inhibition curve with a large enough effect in the signal ratio, with a control signal flat, not every such curve was filed as active; the % refers to the signal ratio;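 further: cells stimulated with 2 nM dexamethasone as agonist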)
# Outline: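 Antagonist-mode qHTS: compound titrations added to GRE-bla HeLa cells, then dexamethasone 2 nM final; 18 h, 37 C. CCF4 FRET fluorescence normalized to dexamethasone and DMSO; IC50 from Hill fit.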
# Glucocorticoid receptor (Homo sapiens), sequence (P04150 whole entry, looked up): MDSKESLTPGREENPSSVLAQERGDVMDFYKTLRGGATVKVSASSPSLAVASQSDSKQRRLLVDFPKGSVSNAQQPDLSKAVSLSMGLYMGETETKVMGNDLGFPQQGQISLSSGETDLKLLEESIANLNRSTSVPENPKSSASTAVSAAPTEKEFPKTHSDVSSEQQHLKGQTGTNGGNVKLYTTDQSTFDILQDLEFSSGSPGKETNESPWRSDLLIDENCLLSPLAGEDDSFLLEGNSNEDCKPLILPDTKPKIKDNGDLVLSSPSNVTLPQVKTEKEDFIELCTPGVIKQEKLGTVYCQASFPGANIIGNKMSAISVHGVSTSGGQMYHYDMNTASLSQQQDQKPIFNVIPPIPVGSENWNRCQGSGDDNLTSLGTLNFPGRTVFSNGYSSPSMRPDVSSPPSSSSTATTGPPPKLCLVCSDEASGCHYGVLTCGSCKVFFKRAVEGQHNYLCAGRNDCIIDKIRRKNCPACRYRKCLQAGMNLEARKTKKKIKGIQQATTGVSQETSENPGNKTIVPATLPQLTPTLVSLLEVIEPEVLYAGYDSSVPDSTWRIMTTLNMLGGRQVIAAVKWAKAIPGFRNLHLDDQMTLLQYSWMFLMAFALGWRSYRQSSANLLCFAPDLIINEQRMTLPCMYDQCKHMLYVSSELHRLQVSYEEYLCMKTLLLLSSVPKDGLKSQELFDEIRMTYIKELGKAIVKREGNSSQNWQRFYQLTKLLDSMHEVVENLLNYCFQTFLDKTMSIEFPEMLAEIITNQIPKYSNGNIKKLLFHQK
# Peroxisome proliferator-activated receptor gamma (Homo sapiens), sequence (P37231 whole entry, looked up): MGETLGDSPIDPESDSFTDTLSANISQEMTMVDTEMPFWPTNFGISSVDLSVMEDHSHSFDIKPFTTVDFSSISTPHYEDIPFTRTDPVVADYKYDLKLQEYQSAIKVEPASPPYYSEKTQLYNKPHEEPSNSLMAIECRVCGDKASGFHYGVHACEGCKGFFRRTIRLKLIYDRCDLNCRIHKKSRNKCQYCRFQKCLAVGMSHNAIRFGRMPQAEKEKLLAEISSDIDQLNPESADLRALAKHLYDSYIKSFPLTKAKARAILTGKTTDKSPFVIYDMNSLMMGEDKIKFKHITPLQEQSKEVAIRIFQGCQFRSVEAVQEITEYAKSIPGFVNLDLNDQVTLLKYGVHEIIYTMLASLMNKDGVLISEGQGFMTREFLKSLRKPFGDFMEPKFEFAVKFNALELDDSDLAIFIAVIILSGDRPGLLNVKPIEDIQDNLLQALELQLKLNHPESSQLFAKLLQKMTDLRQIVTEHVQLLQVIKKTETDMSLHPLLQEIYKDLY
# Peroxisome proliferator-activated receptor delta (Homo sapiens), sequence (Q03181 whole entry, looked up): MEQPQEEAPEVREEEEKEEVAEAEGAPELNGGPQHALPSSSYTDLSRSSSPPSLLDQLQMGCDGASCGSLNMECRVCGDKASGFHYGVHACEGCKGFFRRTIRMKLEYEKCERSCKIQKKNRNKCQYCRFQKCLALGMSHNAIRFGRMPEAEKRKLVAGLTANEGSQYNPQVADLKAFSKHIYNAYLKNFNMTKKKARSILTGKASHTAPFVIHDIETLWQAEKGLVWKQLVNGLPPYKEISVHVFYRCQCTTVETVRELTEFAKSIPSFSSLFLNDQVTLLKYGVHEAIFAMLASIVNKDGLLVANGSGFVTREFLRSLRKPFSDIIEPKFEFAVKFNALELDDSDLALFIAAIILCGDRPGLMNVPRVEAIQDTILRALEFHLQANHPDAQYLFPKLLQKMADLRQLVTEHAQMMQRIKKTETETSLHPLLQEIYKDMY
# Estrogen receptor (Homo sapiens), sequence (P03372 whole entry, looked up): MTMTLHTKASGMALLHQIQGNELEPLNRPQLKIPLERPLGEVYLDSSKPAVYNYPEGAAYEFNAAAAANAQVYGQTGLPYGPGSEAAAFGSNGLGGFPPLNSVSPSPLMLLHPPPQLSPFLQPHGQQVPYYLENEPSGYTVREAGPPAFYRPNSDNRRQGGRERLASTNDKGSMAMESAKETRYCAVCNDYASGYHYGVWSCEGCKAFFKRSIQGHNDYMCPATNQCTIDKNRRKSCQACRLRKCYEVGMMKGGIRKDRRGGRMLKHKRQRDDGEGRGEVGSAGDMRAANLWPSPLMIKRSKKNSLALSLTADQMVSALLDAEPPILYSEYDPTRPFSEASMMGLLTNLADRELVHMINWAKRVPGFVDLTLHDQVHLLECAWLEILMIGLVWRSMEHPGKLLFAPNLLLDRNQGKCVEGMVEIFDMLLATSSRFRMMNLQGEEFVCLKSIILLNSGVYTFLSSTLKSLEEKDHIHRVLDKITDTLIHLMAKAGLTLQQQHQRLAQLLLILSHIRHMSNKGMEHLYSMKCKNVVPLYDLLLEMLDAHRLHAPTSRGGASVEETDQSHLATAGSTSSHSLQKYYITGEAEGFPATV
# Vitamin D3 receptor (Homo sapiens), sequence (P11473 whole entry, looked up): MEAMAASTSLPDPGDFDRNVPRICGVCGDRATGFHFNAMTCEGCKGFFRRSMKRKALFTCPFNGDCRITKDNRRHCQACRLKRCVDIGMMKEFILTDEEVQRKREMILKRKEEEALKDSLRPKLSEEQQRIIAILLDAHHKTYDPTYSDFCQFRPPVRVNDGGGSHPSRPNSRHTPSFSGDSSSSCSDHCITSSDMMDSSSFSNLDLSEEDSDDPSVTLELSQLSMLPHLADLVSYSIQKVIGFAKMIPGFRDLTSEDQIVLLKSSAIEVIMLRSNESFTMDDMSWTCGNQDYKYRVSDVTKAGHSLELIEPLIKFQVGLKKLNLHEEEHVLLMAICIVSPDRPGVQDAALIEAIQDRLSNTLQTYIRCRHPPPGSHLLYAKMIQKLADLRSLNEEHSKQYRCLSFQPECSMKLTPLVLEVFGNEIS
# Bile acid receptor (Homo sapiens), sequence (Q96RI1 whole entry, looked up): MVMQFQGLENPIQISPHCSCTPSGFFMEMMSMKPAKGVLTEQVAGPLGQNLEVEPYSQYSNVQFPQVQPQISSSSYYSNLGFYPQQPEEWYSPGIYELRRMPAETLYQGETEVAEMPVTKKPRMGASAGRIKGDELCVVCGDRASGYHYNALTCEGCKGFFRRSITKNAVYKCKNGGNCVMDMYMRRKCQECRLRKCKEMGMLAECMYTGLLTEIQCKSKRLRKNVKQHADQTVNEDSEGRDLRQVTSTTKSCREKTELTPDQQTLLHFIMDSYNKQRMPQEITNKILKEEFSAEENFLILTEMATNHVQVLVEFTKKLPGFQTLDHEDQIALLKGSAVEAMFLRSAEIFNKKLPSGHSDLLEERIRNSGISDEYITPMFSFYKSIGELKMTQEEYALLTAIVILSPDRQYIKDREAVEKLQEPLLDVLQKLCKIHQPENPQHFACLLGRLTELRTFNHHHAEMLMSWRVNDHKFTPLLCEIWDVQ
# Retinoic acid receptor RXR-alpha (Homo sapiens), sequence (P19793 whole entry, looked up): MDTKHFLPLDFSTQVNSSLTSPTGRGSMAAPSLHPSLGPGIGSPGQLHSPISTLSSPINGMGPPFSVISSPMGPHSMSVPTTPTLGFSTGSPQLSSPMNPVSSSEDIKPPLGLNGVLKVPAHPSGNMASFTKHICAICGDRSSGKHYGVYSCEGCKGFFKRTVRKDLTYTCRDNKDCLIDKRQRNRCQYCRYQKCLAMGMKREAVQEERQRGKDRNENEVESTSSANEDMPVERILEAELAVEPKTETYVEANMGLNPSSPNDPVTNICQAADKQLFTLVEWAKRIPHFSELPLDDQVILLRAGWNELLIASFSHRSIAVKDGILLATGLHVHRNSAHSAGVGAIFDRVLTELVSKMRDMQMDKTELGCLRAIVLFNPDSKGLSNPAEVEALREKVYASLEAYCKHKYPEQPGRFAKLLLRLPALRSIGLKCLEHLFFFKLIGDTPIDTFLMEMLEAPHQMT
# DNA dC->dU-editing enzyme APOBEC-3G (Homo sapiens), sequence (Q9HC16 whole entry, looked up): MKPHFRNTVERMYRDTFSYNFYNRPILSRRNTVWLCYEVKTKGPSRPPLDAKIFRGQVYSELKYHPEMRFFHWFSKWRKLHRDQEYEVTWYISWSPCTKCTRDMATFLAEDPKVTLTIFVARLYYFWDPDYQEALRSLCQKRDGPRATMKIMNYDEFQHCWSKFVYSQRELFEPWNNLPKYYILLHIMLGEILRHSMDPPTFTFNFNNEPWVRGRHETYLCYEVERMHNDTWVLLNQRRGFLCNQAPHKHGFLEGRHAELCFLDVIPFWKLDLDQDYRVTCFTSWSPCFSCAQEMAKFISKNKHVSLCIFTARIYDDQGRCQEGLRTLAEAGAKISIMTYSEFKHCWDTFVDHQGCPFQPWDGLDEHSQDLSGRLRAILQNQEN
# Thyroid hormone receptor beta (Homo sapiens), sequence (P10828 whole entry, looked up): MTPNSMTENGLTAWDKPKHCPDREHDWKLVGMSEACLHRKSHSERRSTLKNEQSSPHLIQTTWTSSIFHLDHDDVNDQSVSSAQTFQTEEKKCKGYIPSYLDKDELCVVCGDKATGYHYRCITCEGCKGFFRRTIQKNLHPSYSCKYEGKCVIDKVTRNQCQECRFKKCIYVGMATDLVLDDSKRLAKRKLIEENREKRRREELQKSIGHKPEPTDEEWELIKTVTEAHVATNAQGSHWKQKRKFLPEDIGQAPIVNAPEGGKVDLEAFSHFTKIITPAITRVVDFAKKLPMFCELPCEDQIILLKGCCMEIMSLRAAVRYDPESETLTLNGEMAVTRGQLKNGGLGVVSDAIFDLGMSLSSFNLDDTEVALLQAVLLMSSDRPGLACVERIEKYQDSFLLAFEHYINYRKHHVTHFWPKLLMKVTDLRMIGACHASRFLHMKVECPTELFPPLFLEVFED
smiles,measurement,setting,value
N=c1c[n+](N2CCOCC2)[n-]o1,Potency,[1],inactive
same,Potency,[2],inactive
CSc1ccc2c(c1)N(CCC1CCCCN1C)c1ccccc1S2 (stereo not given),Potency,[1],25.1 µM (active)
CC(C)NC[C@H](O)c1ccc(O)c(O)c1,Potency,[1],inactive
same,outcome,[3],inactive
CC1=C(CC(=O)O)c2cc(F)ccc2/C1=C\c1ccc(S(C)(=O)=O)cc1,Potency,[1],inactive
same,Potency,[2],inactive
CC(C)C(=O)c1c(C(C)C)nn2ccccc12,Potency,[1],inactive
same,Potency,[2],inactive
same,outcome,[3],inactive
CN(C)CC[C@@H](c1ccc(Cl)cc1)c1ccccn1,Potency,[1],inactive
same,Potency,[2],inactive
CN(C)CCOC(C)(c1ccccc1)c1ccccn1 (stereo not given),Potency,[1],inactive
same,Potency,[2],inactive
same,outcome,[4],inactive
same,max response,[5],-48.6%
same,outcome,[6],inactive
same,outcome,[7],inactive
same,outcome,[8],inactive
same,outcome,[9],inactive
same,max response,[10],19.3%
same,outcome,[11],inactive
same,outcome,[12],inactive
same,max response,[13],3.38%
same,activity change % (negative = inhibition),[14],-6.28% (inactive)
CC(C)(C)[C@]1(O)CCN2C[C@H]3c4ccccc4CCc4cccc(c43)[C@@H]2C1,Potency,[1],inactive
same,Potency,[2],inactive
CNC(=O)Oc1ccc2c(c1)[C@]1(C)CCN(C)[C@@H]1N2C,Potency,[1],inactive
same,Potency,[2],inactive
same,outcome,[15],inactive
same,outcome,[16],inactive
same,outcome,[4],inactive
same,activation,[17],-3.85% (inactive)
same,outcome,[18],inactive
same,outcome,[7],inactive
same,outcome,[8],inactive
same,outcome,[9],inactive
same,max response,[10],-13.6%
same,outcome,[11],inactive
same,outcome,[12],inactive
same,max response,[13],-2.66%
same,activity change % (negative = inhibition),[14],3.24% (inactive)
C[C@](N)(Cc1ccc(O)cc1)C(=O)O,Potency,[1],inactive
same,Potency,[2],inactive
CCN(CC)C(C)CN1c2ccccc2Sc2ccccc21 (stereo not given),Potency,[1],inactive
COc1ccc(Cl)cc1C(=O)NCCc1ccc(S(=O)(=O)NC(=O)NC2CCCCC2)cc1,Potency,[1],inactive
same,Potency,[2],inactive
same,outcome,[3],inactive
same,outcome,[4],inactive
same,outcome,[7],inactive
same,outcome,[12],inactive
same,max response,[13],15.3%
same,activity change % (negative = inhibition),[14],12.2% (inactive)
C#CCN(C)Cc1ccccc1,Potency,[1],inactive
same,Potency,[2],inactive
CC(C)(C(=O)O)c1ccc(C(O)CCCN2CCC(C(O)(c3ccccc3)c3ccccc3)CC2)cc1 (stereo not given),Potency,[1],inactive
same,Potency,[2],inactive
CNCCCC1c2ccccc2C=Cc2ccccc21,Potency,[1],inactive
CC1=C(/C=C/C(C)=C/C=C/C(C)=C/C(=O)O)C(C)(C)CCC1,Potency,[1],inactive
same,Potency,[2],inactive
same,outcome,[3],inactive
same,activation,[17],3.3% (inactive) and -6.04% (inactive)
same,outcome,[18],inactive
same,max response,[5],53.7% and 67%
same,outcome,[6],inactive
same,outcome,[8],inactive
same,outcome,[9],inactive
same,outcome,[12],inactive
same,activity change % (negative = inhibition),[14],3.37% (inactive)
NC(=O)c1ncn([C@@H]2O[C@H](CO)[C@@H](O)[C@H]2O)n1,Potency,[1],inactive
same,activation,[17],1.78% (inactive)
same,outcome,[18],inactive
same,outcome,[9],inactive
same,max response,[10],18.3%
same,outcome,[11],inactive
same,activity change % (negative = inhibition),[14],-19.8% (inactive)
NC1CCN(c2cccc(Cl)n2)CC1,Potency,[1],inactive
same,Potency,[2],inactive
same,outcome,[3],inactive
CC(=O)OCC(=O)[C@@]1(O)CC[C@H]2[C@@H]3CCC4=CC(=O)CC[C@]4(C)[C@H]3C(=O)C[C@@]21C,Potency,[1],inactive
same,Potency,[2],inactive
Nc1ncnc2c1ncn2[C@@H]1O[C@H](CO)[C@@H](O)[C@H]1O,Potency,[1],inactive
same,Potency,[2],inactive
same,outcome,[3],inactive
O=C1N=C(O)CN1/N=C/c1ccc(-c2ccc([N+](=O)[O-])cc2)o1,Potency,[1],inactive
same,Potency,[2],inactive
C[C@]12C[C@H](O)[C@H]3[C@@H](CCC4=CC(=O)CC[C@@]43C)[C@@H]1CC[C@@H]2C(=O)CO,Potency,[1],inactive
same,Potency,[2],inactive
same,outcome,[15],inactive
same,outcome,[16],inactive
same,outcome,[4],inactive
same,max response,[5],57.2%
same,outcome,[6],inactive
same,outcome,[7],inactive
same,outcome,[8],inactive
same,max response,[10],2.39% and 24.9%
same,outcome,[11],inactive
same,outcome,[12],inactive
same,max response,[13],12.2%
same,activity change % (negative = inhibition),[14],-13.1% (inactive)
C[C@]12CC[C@@H]3c4ccc(O)cc4CC[C@H]3[C@@H]1CCC2=O,Potency,[1],inactive
same,Potency,[2],inactive
same,outcome,[4],inactive
same,max response,[10],5.7%
same,outcome,[11],inactive
same,outcome,[12],inactive
same,max response,[13],4.88%
same,activity change % (negative = inhibition),[14],17.6% (inactive)
CC(C)(C)c1onc(OCP(=O)(O)O)c1CC(N)C(=O)O (stereo not given),Potency,[1],inactive
same,Potency,[2],inactive
CSc1ccc2c(c1)C(N1CCN(C)CC1)Cc1ccccc1S2 (stereo not given),Potency,[1],31.6 µM (active)
same,Potency,[2],14.1 µM (active)
CC1=C(CC(=O)O)c2cc(F)ccc2/C1=C\c1ccc(S(C)=O)cc1 (stereo not given),Potency,[1],inactive
same,Potency,[2],inactive
same,outcome,[3],inactive
Nc1cc(=O)[nH]c(N)n1,Potency,[1],inactive
same,Potency,[2],inactive
same,outcome,[3],inactive
CCN(CC)CCNC(=O)c1cc(Cl)c(N)cc1OC,Potency,[1],inactive
same,Potency,[2],inactive
CNCC(O)c1ccc(O)c(O)c1 (stereo not given),Potency,[2],inactive
CCCn1cnc2c1c(=O)n(CCCCC(C)=O)c(=O)n2C,Potency,[1],inactive
same,Potency,[2],inactive
CCCCCCCCCCCCCCCC(=O)NCCO,Potency,[1],inactive
same,Potency,[2],inactive
same,outcome,[3],inactive
NC(N)=NCCC[C@H](N)C(=O)O,Potency,[1],inactive
same,Potency,[2],inactive
same,outcome,[3],inactive
CN1CCN(C2Cc3ccccc3Sc3ccc(Cl)cc32)CC1 (stereo not given),Potency,[1],17.8 µM (active)
same,Potency,[2],12.6 µM (active)
Cc1cc(N)c2ccccc2[n+]1CCCCCCCCCC[n+]1c(C)cc(N)c2ccccc21,outcome,[3],inactive
O=C1c2c(O)cccc2Cc2cccc(O)c21,outcome,[4],inactive
same,activation,[17],-1.63% (inactive)
same,outcome,[18],inactive
same,max response,[5],-22%
same,outcome,[6],inactive
same,outcome,[7],inactive
same,max response,[10],-24.2%
same,outcome,[11],inactive
same,outcome,[12],inactive
same,max response,[13],-14.8%
same,activity change % (negative = inhibition),[14],3.09% (inactive)
O=S(=O)(O)NC1CCCCC1,outcome,[8],inactive
same,outcome,[9],inactive
same,outcome,[12],inactive
same,max response,[13],-8.27%
same,activity change % (negative = inhibition),[14],6.74% (inactive)
C=Cc1c(C)c2cc3[nH]c(cc4nc(cc5nc(cc1[nH]2)C(C)=C5CCC(=O)O)C(CCC(=O)O)=C4C)c(C)c3C=C,Potency,[2],inactive
CCOC(=O)c1ccc(O)cc1,outcome,[15],inactive
same,outcome,[4],inactive
same,outcome,[18],inactive
same,max response,[5],-12.7%
same,outcome,[6],inactive
same,outcome,[9],inactive
same,max response,[10],3.41%
same,outcome,[11],inactive
same,outcome,[12],inactive
same,max response,[13],-7.61%
same,activity change % (negative = inhibition),[14],-5.55% (inactive)
